From PubChem BioAssay (NCI)
This is part of a sample that, as a whole, favours compounds with a hit. Of some 83,000 tested, about 20% had one in any assay.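 Testing used 96-well plates and a 48-hour single-concentration exposure. Example: -40 means 40% of the starting cells died.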 A number with no mark means an inactive call. The source made the active and inactive calls. How the source made its calls: active means growth percent below 10; inactive means the rest.

Key:
Assay in all cases: NCI-60 one-dose screen, 48 h (100 = growth as untreated, 0 = no growth, -100 = all killed)
Details in all cases: 10 µM unless noted
[1] = test system: DU-145 prostate
[2] = test system: K-562 leukemia
[3] = test system: MALME-3M melanoma
[4] = test system: MDA-MB-231 breast
[5] = test system: SF-268 CNS
[6] = test system: SF-295 CNS
[7] = test system: SF-539 CNS
[8] = test system: M14 melanoma
[9] = test system: HCT-15 colon
[10] = test system: HT29 colon
[11] = test system: SNB-75 CNS
[12] = test system: SNB-19 CNS
[13] = test system: U251 CNS
[14] = test system: PC-3 prostate
[15] = test system: SK-MEL-5 melanoma
[16] = test system: UACC-62 melanoma
[17] = test system: LOX IMVI melanoma
[18] = test system: SK-MEL-28 melanoma
[19] = test system: UACC-257 melanoma

| Compound | growth [1] | growth [2] | growth [3] | growth [4] | growth [5] | growth [6] | growth [7] | growth [8] | growth [9] | growth [10] | growth [11] | growth [12] | growth [13] | growth [14] | growth [15] | growth [16] | growth [17] | growth [18] | growth [19] |
| --- | --- | --- | --- | --- | --- | --- | --- | --- | --- | --- | --- | --- | --- | --- | --- | --- | --- | --- | --- |
| C1CCC(C(CC2CCCCN2)C2CCCCC2)CC1 (stereo not drawn) | 14% | -64.9% (active) | -73.2% (active) | 1.11% (active) | 49.9% | -62.9% (active) | -35.9% (active) | -88.2% (active) | 25% | -53.8% (active) | 7.79% (active) | 13.2% | -61.3% (active) | 23.9% | -94.3% (active) | -7.18% (active) | -95.5% (active) | -84.8% (active) | – |
| C=CCNC(=O)/C(=C/c1cccc([N+](=O)[O-])c1)NC(=O)c1ccccc1 | 116% | 108% | 102% | 116% | 99% | 103% | 92.5% | 88.8% | 87.5% | 113% | 87.5% | 91.2% | 96.8% | 94.7% | 97.9% | 95.3% | 93.4% | 119% | 7.53% (active) |
| N[C@H](CS)C(=O)O | 121% | 107% | 91% | 114% | 119% | 94.4% | 89.7% | 116% | 96.6% | 95.9% | 84.2% | 96.1% | 105% | 94.1% | 105% | 99.9% | 100% | 125% | – |
| CC(C)=CCNc1ncnc2c1ncn2C1OC(COP(=O)(O)O)C(O)C1O (stereo not drawn) | 4.87% (active) | 16.1% | 68.5% | 5.56% (active) | 59.9% | 25.6% | 52% | 50.5% | 31.6% | 31.6% | 65.2% | 89.5% | – | 12% | 81.1% | 69.6% | -61.3% (active) | 85.7% | 94.1% |
| Cc1nn(-c2nc3ccccc3s2)c(C)c1Oc1ccccc1O | 68.2% | 31.8% | 76.9% | 70.8% | 60.5% | 58.8% | 60.9% | 63.7% | 29.4% | 50.1% | 78.7% | 80% | 33.9% | 67% | 54.6% | 39% | 30.1% | 22.1% | 104% |
| O=c1[nH]cc(Nc2cc(Cl)c3nonc3c2[N+](=O)[O-])c(=O)[nH]1 | 111% | 108% | 109% | 104% | 126% | -37.1% (active) | 101% | 99.7% | 103% | 132% | 119% | 95.4% | 98.6% | 92.9% | 105% | 94.9% | 95% | 83.2% | 25.2% |
| Cc1ccc(S(=O)(=O)N2CCN(C(=O)CSc3nc4ccc(C)cc4[nH]3)CC2)cc1 | 109% | 74.8% | 126% | 92.3% | 101% | 159% | 110% | 101% | – | 117% | 109% | 100% | 106% | 88.3% | 116% | 82.3% | 101% | 85.3% | 63.4% |
| NS(=O)(=O)c1ccc(-n2ncc3c(SCc4ccccc4)ncnc32)cc1 | 78.1% | 74.8% | 82.8% | 91.4% | 96.2% | 64.7% | 91.6% | 67% | 93.7% | 94.1% | 102% | 93.9% | 98.3% | 90.9% | 79.5% | 92.8% | 92.8% | 107% | 56.6% |
| O=C(NC1CCS(=O)(=O)C1)c1ccc(C(=O)c2ccccc2)cc1 (stereo not drawn) | 128% | 108% | 108% | 124% | 118% | 99.6% | 103% | 98.6% | 101% | 106% | 90.9% | 97.9% | 90.1% | 101% | 110% | 95.6% | 95.6% | 89.2% | 82.7% |
| COc1ccc(NC(=O)c2ccccc2-c2ccccc2)c(C(N)=O)c1 | 29.6% | 14.2% | 34.3% | 54.1% | 49.5% | 17.4% | -1.25% (active) | 18.2% | – | 11.4% | -10.7% (active) | 39.8% | 45.9% | 32.8% | 29.7% | 55.7% | 36.9% | 59.7% | 49.7% |
| CCOC(=O)N1CCC(N=C2CSc3nnc(-c4cc(C(F)(F)F)cc(C(F)(F)F)c4)n3N2)CC1 | 64.6% | 28.3% | 68.4% | 34.4% | 50.2% | 33.4% | 18.3% | 27.5% | 25.2% | -3.65% (active) | – | 58.2% | 22.6% | 2.55% (active) | -67.5% (active) | 32.6% | 16.5% | 44.5% | 48.6% |
| COc1ccc(-n2cnc3cc(C(=O)N4CCCCC4)ccc32)cc1 | 111% | 99.4% | 97% | 96.4% | 105% | 97.9% | 98.1% | 101% | 104% | 102% | 86.6% | 94.3% | 96.6% | 94.6% | 102% | 101% | 97.9% | 99.1% | 101% |
| O=C1/C(=C/c2ccccc2O)C(=S)SN1Cc1ccco1 | 103% | 46.4% | 106% | 108% | 105% | 94.3% | 97.4% | 99.8% | 91.6% | 87.6% | 70.2% | 111% | – | 93.3% | 95.8% | 94.4% | 34.7% | 92% | 99.1% |
| Fc1ccc(-c2nn3c(-c4cc(C(F)(F)F)cc(C(F)(F)F)c4)nnc3s2)cc1 | 87.1% | 68.8% | 43.8% | 39.5% | 37.3% | 38.4% | 39.7% | 64.6% | 89.7% | 40.2% | – | 8.33% (active) | 4.98% (active) | 39.2% | 56% | 53.3% | 63.9% | 72% | 76.7% |
| COc1ccc(CC(=O)Nc2nn3c(-c4cc(C(F)(F)F)cc(C(F)(F)F)c4)nnc3s2)cc1 | 86% | 62.4% | 80.9% | 88% | 85.8% | 66.1% | 65.7% | 97% | 62.4% | 83.7% | – | 70.1% | 70.4% | 84.8% | 2.85% (active) | 28.6% | 52.3% | 84.5% | 58.2% |
| Nc1ccc(Oc2c(F)c(F)c(Oc3ccc(N)cc3)c(F)c2F)cc1 | 107% | 93.3% | 87.1% | 109% | 97.9% | 103% | 111% | 99.1% | 86.7% | 108% | 89.5% | 94.8% | 83.3% | 84.4% | 111% | 90.9% | 86.5% | 115% | 9.12% (active) |
| Cc1cn(C(C=O)OC(C=O)CO)c(=O)[nH]c1=O (stereo not drawn) | 108% | 104% | 98.8% | 108% | 113% | 102% | 104% | 108% | 102% | 110% | 75.1% | 101% | – | 102% | 105% | 106% | 103% | 99.1% | 88% |
